Screening data as filed in PubChem BioAssay.
Hits are enriched below; roughly 7.5% of the tested compounds scored in any of these assays.
SMN2 splice up: increases expression of the SMN2 splice variant | HEK293 SMN2-luciferase splicing reporter, luminescence, 30-36 h | Potency, µM (highest dose often 46.1 µM), inactives show top-dose activity change, positive = activation, usual class: activators | actives 2.8% (n = 210,000); note: % of control where 0% means no effect; nearly all actives have a fitted effect of over 55% in size
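HEK293 cells carry an SMN2 minigene-luciferase reporter in which exon 7 inclusion puts luciferase in frame. Cells were seeded at 2000 cells/well, attached for 10-12 hours, then exposed to compounds for 30-36 hours at 37C before ONE-Glo luminescence.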
Rab9 promoter act: Rab9 promoter activation; Huh7 Rab9 promoter-luciferase reporter, luminescence, 24 h; Potency, µM (top dose mostly 9.22 µM), for the others: at the highest dose activation, negative = inhibition, usual class: activators; actives 2.8% (n = 320,000); note: % of control where 0% means no effect; nearly all actives have a fitted effect of over 60% in size
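Huh7 cells stably carrying Rab9 promoter–luciferase reporter, plated 1500 cells/well, compound added after 2 h and incubated 24 h at 37 °C; luciferase luminescence then read after 10 min with detection reagent.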
KinaseGlo FLuc: blocks Kinase-Glo luciferase, a counter-screen artifact; Potency, µM (titrated, usually from 38.3 µM), for inactives: top-dose activity change, negative = inhibition, hits mostly inhibitors; actives 0.28% (n = 200,000); Kinase-Glo luciferase, ATP luminescence, 8 min; note: % is set by controls: 0 for no effect and ±100 for the full control effect; nearly all actives have a fitted effect of over 60% in size
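Luminescence was the read-out, taken after 8-minute incubation at ambient temperature. Luciferase turned over luciferin with 10 uM ATP in imidazole pH 7.2 buffer containing KCl, MgCl2, Tween 20 and BSA.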
FLuc modulator: inhibits or activates purified firefly luciferase, miR-21 counter-screen. P08659. purified FLuc, Km substrates, luminescence inhibition. Potency, µM (doses to about 57.5 µM), inactives show at the top dose activity change, negative = inhibition, usual class: inhibitors. actives 6.9% (n = 360,000). AID 588342;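 note: plate controls were vehicle for no effect and reference inhibitor for full effect; nearly all actives have a fitted effect of over 55% in size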
Target sequence (P08659 whole entry, looked up): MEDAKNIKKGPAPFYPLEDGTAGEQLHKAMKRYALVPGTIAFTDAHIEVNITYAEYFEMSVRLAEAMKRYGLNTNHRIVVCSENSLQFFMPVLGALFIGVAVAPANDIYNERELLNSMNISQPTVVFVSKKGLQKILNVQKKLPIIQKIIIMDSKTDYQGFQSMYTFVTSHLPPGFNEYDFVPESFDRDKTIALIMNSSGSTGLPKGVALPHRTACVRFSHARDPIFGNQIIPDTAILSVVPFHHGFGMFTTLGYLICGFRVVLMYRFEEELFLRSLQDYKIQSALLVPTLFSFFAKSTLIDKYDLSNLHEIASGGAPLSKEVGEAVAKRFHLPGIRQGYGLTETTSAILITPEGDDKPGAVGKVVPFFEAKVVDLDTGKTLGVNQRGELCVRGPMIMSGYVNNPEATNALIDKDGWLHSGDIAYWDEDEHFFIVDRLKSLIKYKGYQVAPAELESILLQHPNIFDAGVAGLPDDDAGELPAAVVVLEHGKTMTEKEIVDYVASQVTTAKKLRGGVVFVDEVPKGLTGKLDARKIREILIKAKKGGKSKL
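Purified P. pyralis luciferase, 10 nM final, with Km-level 10 uM D-luciferin and 10 uM ATP in 50 mM Tris acetate pH 7.5, 10 mM Mg acetate, 0.01% Tween-20, 0.05% BSA; 6-point qHTS titration about 60 µM downward; luminescence read.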
ELG1 genotox: induces genotoxicity in HEK293T cells with luciferase-tagged ELG1. AID 504466. HEK293T ELG1-luciferase reporter, luminescence, 16 h. Potency, µM (series often up to 46 µM), for the others: at the highest dose activity change, positive = activation, most hits filed as activators. actives 1.3% (n = 330,000); note: % of control where 0% means no effect; nearly all actives have a fitted effect of over 60% in size
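HEK293T cells expressing luciferase-tagged ELG1 were exposed to compound or DMSO vehicle for 16 hr at 37 °C and 5% CO2. Luciferase activity was then measured with ONE-Glo after 30 min at room temperature.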
NPC1 promoter act: activators of NPC1 promoter; actives 2.4% (n = 320,000); Potency, µM (doses to about 9.22 µM), for the others: at the top dose activation, usual class: activators; Huh7 NPC1 promoter luciferase reporter, 24 h; note: % of control where 0% means no effect; nearly all actives have a fitted effect of over 60% in size
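Luciferase expression driven by the NPC1 promoter was measured in stably transfected Huh7 cells after a 24 h compound incubation, using a luciferase reagent and a luminescence read.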
An asterisk follows results filed as active; ? = inconclusive; . = no result given; [ ] = another dose, or the depositor's remark. Calls come from the whole dose curve; as a rule, active = well fitted curve in the direction sought with a large enough effect; inconclusive = small, poorly fitted or top-dose-only effect, or another doubt; inactive = no such curve, though single readings can be large; an effect the other way counts as inactive or inconclusive. Potency is the fitted concentration of half-maximal effect.

SMILES | SMN2 splice up | Rab9 promoter act | KinaseGlo FLuc | FLuc modulator | ELG1 genotox | NPC1 promoter act
O=[N+]([O-])c1ccc2nc(C(O)C(O)c3nc4ccc([N+](=O)[O-])cc4[nH]3)[nH]c2c1 (stereo not drawn) | . | -3.2% | . | -8.7% | 0.1% | 2.0%
Cc1ccccc1NC(=S)NC12CN3CN(CN(C3)C1)C2 | -2.2% | 6.7% | 13.5% | 2.3% | 15.5% | -0.5%
CC(=O)Nc1ccccc1C(=O)C(=O)Nc1ccc(F)c(Cl)c1 | . | 3.16µM* | . | 3.1% | ? | 3.98µM*
O=C(CCN1C(=O)/C(=C/c2ccc(Cl)cc2)SC1=S)Nc1cccc(C(=O)O)c1 | . | -2.6% | . | 15.1µM* | -4.1% | 1.8%
O=C(CSc1ccc2nc(-c3ccccc3)cn2n1)Nc1cccc(F)c1 | . | . | . | 7.57µM* | . | .
Cc1[nH]n(-c2ccccc2)c(=O)c1CCOC(=O)c1cccc(C(F)(F)F)c1 | -13.4% | 2.7% | -1.5% | 4.9% | 0.6% | 2.1%
COc1cc(C(=O)NCc2ccc(OCCN(C)C)cc2)cc(OC)c1OC | ? | -0.6% | -3.6% | 4.0% | 23.1µM* | -4.0%
Cc1ccc(CNc2ccc(-c3nc(C(C)C)no3)cc2[N+](=O)[O-])cc1 | . | . | . | -1.2% | . | .
CC1=CN2C(=N)/C(=C/c3ccc(C)o3)C(=O)N=C2S1 | 2.82µM* | 0.794µM* | -8.4% | 1.2µM* | ? | 1.58µM*
CCOc1ccccc1NC(=O)CN1C(=O)CC(c2ccc(OC)c(OC)c2)Sc2ccccc21 (stereo not drawn) | 6.9% | . | . | -19.8% | . | .
NS(=O)(=O)c1ccc(N/N=C/c2cn(-c3ccccc3)nc2-c2cccs2)c([N+](=O)[O-])c1 | -91.2% | -38.5% | -6.9% | -16.5% | -7.3% | -7.5%
COc1ccc2c(c1)OC[C@H]1[C@H]2N2C(=O)CN(CCc3c[nH]c4ccccc34)C(=O)[C@@]2(C)[C@H]1c1ccccc1 | . | -4.7% | . | 6.6% | -1.7% | 0.9%
O=C(NCc1cccs1)c1ccncc1 | 4.0% | 2.8% | 4.2% | 1.3% | -2.8% | -1.3%
CCn1nccc1C(=O)Nc1ccc(Cl)cn1 | 20.3% | 27.1% | ? | ? | ? | 25.8%
Cc1ccc(-c2noc(CCCc3ccccc3)n2)cc1 | 5.4% | 10.1% | -3.2% | 23.9µM* | 13.7% | 28.6%
Cn1c2ccccc2c(=O)c2ccc(C#CC3(O)CCCCC3)cc21 | . | 0.316µM* | . | 0.379µM* | ? | 0.316µM*
O=C(O)c1ccccc1CSc1nnc2c(n1)[nH]c1ccccc12 | . | -3.5% | . | 21.3µM* | -0.3% | 14.6%
Cn1cc(Cl)c(C(=O)Nc2nc3ccccc3s2)n1 | 1.78µM* | ? | ? | 0.953µM* | 0.461µM* | ?
O=C(c1csc2c1CCCC2)n1cccn1 | . | . | 3.7% | . | . | .
O=C1NN(c2ccc(Br)cc2)C(=O)/C1=C\c1ccc(O)cc1O | . | 4.2% | . | ? | -3.2% | 7.3%
COc1ccccc1/C=N/NC(=S)NCc1ccco1 | . | 0.6% | . | -3.4% | -1.6% | 1.6%
Cc1ccc(N(CCC#N)C(=O)COC(=O)c2ccccn2)cc1 | . | -4.0% | . | 0.2% | 1.7% | -2.6%
Cc1ccc(Nc2nc(-c3ccc(F)cc3)cs2)nc1 | . | 3.98µM* | . | 4.26µM* | ? | 3.55µM*
COc1ccc(C(=O)NNc2ncnc3c2cnn3-c2ccccc2)cc1 | . | . | . | -8.8% | . | .
CSc1ncc(Cl)c(C(=O)N(Cc2ccccc2Cl)C2CCS(=O)(=O)C2)n1 (stereo not drawn) | 11.2% | . | . | 7.6% | . | .
COc1ccc(/C=C2\SC(=O)N(CCNC(=O)C3CSC4(C)CCC(=O)N34)C2=O)cc1 (stereo not drawn) | . | 16.9% | . | 16.9µM* | 0.6% | 14.9%
CCOC(=O)c1c(CSc2cccs2)n(C)c2cc(Br)c(O)c(CN(C)C)c12 | -23.1% | -27.5% | -0.2% | -16.6% | -8.9% | -7.1%
Clc1ccc(/C=C/c2ncc[nH]2)c(Cl)c1 | . | 2.82µM* | . | 2.39µM* | ? | 2.82µM*
Cc1cc(C(=O)Nc2ccc([N+](=O)[O-])cn2)cs1 | . | 3.55µM* | . | 10.7µM* | 9.2µM* | 2.51µM*
CC1CCC(C(C)C)C(=O)/C1=C/c1ccc(N)cc1 (stereo not drawn) | . | 1.58µM* | . | 10.7µM* | ? | 1.58µM*
